According to PubChem BioAssay (NCATS):
Records with an inconclusive call do not appear. Unmarked numbers belong to inactive results. Calls of active or inactive are those of the source. The call rests on the fitted dose curve; in most records, active means well fitted cell-killing curve with a large enough effect; inconclusive means small, poorly fitted or top-dose-only effect, or effect the other way; inactive means flat fitted curve, though single readings scatter.

assay: Cell Viability - LYMP2-003 (AID 965); details: LYMP2-003 lymphoblastoid cell viability; series mostly up to 92.2 µM; activity change, negative = cytotoxicity: at the top concentration;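 further: cells exposed to compounds for 24 h before reading; 0% = DMSO only and full effect = 92 µM tetraoctylammonium bromide; nearly all actives have a fitted effect of over 50% in size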
Excerpt: NIH Chemical Genomics Center [NCGC]
NIH Molecular Libraries Screening Centers Network [MLSCN]
National Institutes of Environmental Health Sciences [NIEHS]
National Toxicology Program [NTP]
We have developed a 1536-well cell-based assay for quantitative high throughput screening (qHTS) against a number of cell lines to determine in vitro cytotoxicity of small molecules. This particular assay uses a human lymphoblastoid cell line (LYMP2-003) purchased from Coriell Institute for Medical Research.
NCGC Assay Protocol Summary:
The CellTiter-Glo luminescent cell viability assay (Promega) is a homogeneous method to measure the number of viable cells in culture. The end point readout of this assay is based on quantitation of intracellular ATP, an indicator of metabolic activity, using the luciferase reaction. Luciferase catalyzes the oxidation of beetle Luciferin to oxyluciferin and light in the presence of ATP. The luminescent signal is proportional to amount of ATP present.
Using the CellTiter-Glo luminescent cell viability assay, the amount of cellular ATP was measured in the lymphoblastoid cell line with complete culture medium following compound treatment for 24 hours. The assay was performed in opaque white Kalypsys 1536-well plates. In the screen, tetraoctylammonium bromide was used as positive control. Library compounds were measured for their ability to cause acute toxicity in the cell line, as reflected by a decrease in intracellular ATP levels, in a concentration-dependent manner. […] AC50 values were determined from concentration-response data modeled with the standard Hill equation.
qHTS protocol for CellTiter Glo lymphoblastoid cellular assay
[Step] [Parameter] [Value] [Description]
1. Reagent; 5 uL; 2500 lymphoblastoid cells/well
2. Time; 5 hr; 37 C incubation
4. Controls; 23 nL; Tetraoctylammonium bromide 6.4pM to 92 uM
5. Time; 24 hr; 37 C incubation
6. Reagent; 5 uL; CellTiter Glo reagent
7. Time; 30 min; Room Temperature
8. Detection; Luminescence; Viewlux plate reader
Keywords: cell viability, cytotoxicity, lymphoblastoid cell line, luminescence, NTPHTS, NTPHTS_NCGC, NIEHS, DSSTox, MLSMR, MLSCN, NIH Roadmap, qHTS, NCGC

Compound	activity change, negative = cytotoxicity	outcome
Cn1c(=O)c2c(ncn2C)n(C)c1=O	13.3%	
Cn1c(=O)c2[nH]cnc2n(C)c1=O	4.97%	
NS(=O)(=O)c1cc2c(cc1Cl)NCNS2(=O)=O	5.12%	
N[C@@H](Cc1c[nH]c2ccc(O)cc12)C(=O)O	3.14%	
CC(C)C(=O)Nc1ccc([N+](=O)[O-])c(C(F)(F)F)c1	2.56%	
Nc1ccn([C@H]2CC[C@@H](CO)O2)c(=O)n1	19.5%	
CCC1(c2ccccc2)C(=O)NCNC1=O	21.8%	
Clc1ccc(C(c2ccccc2Cl)C(Cl)Cl)cc1 (centres undefined)	17%	
NCCS(=O)(=O)O	1.93%	
O=c1[nH]cc(F)c(=O)[nH]1	-16.9%	
CC(COc1ccccc1)N(CCCl)Cc1ccccc1 (centres undefined)	3.58%	
COc1ccc2c(c1)c(CC(=O)O)c(C)n2C(=O)c1ccc(Cl)cc1	0.931%	
Cc1cn([C@H]2C[C@H](N=[N+]=[N-])[C@@H](CO)O2)c(=O)[nH]c1=O	12.2%	
Cc1cn([C@H]2C=C[C@@H](CO)O2)c(=O)[nH]c1=O		inactive
Cc1ccc(-c2cc(C(F)(F)F)nn2-c2ccc(S(N)(=O)=O)cc2)cc1	10.7%	
Nc1c2c(nc3ccccc13)CCCC2	-12.7%	
CC(C)NCC(O)c1ccc(O)c(O)c1 (centres undefined)	-12.5%	
COc1ccc2[nH]cc(CCNC(C)=O)c2c1	9.23%	
O=c1c(-c2ccc(O)cc2)coc2cc(O)cc(O)c12	-8.67%	
